BoNT-A LC inh2: BoNT A light chain protease inhibition; 0.17% of 360,000 active; multiplex microsphere protease substrate cleavage, flow cytometry; AID 588499; inhibition, % at 10 µM; also: plate controls were buffer without enzyme for full effect and enzyme alone for no effect
BJeLR viability: BJeLR cell viability loss. BJeLR (HRASV12) viability, CellTiter-Glo ATP luminescence, 48 h. inhibition, % (concentration not given with the values). 0.17% of 300,000 active; in the data active = inhibition above about 50%; inconclusive = no clear call, values can overlap the other calls
Anthrax LF prot: inhibitors of Bacillus anthracis lethal factor protease | inhibition, % at 10 µM | multiplex microsphere protease cleavage assay, LF | AID 588501 | P15917 | 0.12% of 360,000 active; also: plate controls were buffer without enzyme for full effect and enzyme alone for no effect
BoNT-F LC inh: BoNT F light chain protease inhibition; 0.22% of 360,000 active; Multiplex microsphere protease cleavage assay, flow cytometry; inhibition, % at 10 µM; in the data active = inhibition above about 35%, passing the limit was not always enough; inconclusive = no clear call, values can overlap the other calls; also: plate controls were buffer without enzyme for full effect and enzyme alone for no effect
Autofluor counter: flagged as autofluorescent in microsphere protease counterscreen; compound autofluorescence counterscreen, microsphere flow cytometry; hits give high values; 3.1% of 360,000 active; fluorescence intensity (test concentration not listed); in the data active = fluorescence intensity above about 16000; inconclusive = no clear call, values can overlap the other calls
* hit, by the source's call; ? = inconclusive; . = not tested or not shown. In the library only some 3.5% were active in any assay of this set; here they are far more common. Rule as the data show it, unless noted: active = inhibition above about 30%; inconclusive = no clear call, values can overlap the other calls; inactive = below that.

SMILES	BoNT-A LC inh2	BJeLR viability	Anthrax LF prot	BoNT-F LC inh	Autofluor counter
COc1ccc(C2(C(=O)Nc3nncs3)CCCC2)cc1	1	6	-2	1	22722*
COc1ccccc1OCC(=O)NCc1ccco1	0	-2	-11	1	10212
Cc1ccc(-c2nc(CCN3C(=O)c4ccccc4C3=O)cs2)cc1	?	8	-5	-4	23490*
CN(C)CCCNc1nc2cc(-c3ccc4c(ccn4C)c3)sc2c(=O)n1C	8	.	9	-22	4473
Cc1ccc(-c2nc3ccc(Cl)cn3c2Cc2cccc(Cl)c2)cc1	0	.	-3	-2	5735
Cc1cc(C)n(CC(O)COCc2ccco2)n1 (stereo unspecified)	?	7	-2	-2	23131*
Cc1ccc(N(Cc2ccccc2)C(=O)c2ccc(S(=O)(=O)N3CCOCC3)cc2)cc1	-121	1	-24	-177	27784*
CCN(Cc1ccccc1)C(=O)COC(=O)c1cc(=O)[nH]c2ccccc12	0	6	-1	-14	3167
Cc1ccc(/C=N/NC(=O)c2cc(-c3ccncc3)nc3ccccc23)o1	1	59*	0	5	4270
S=C(Nc1ccccc1)N1CCn2c(nc3ccccc32)C1	0	10	2	-2	2541
COc1ccccc1-c1cc2c(c3c1ccn3C)C1CCC2O1 (stereo unspecified)	10	.	21	10	5495
CCOC(=O)c1cnc(Nc2nc3ccccc3o2)nc1C	4	36	-2	5	20539*
CCNC(=O)CSc1nnc(-c2cccc(S(=O)(=O)N(CC)CC)c2)n1CCc1ccccc1	0	-11	-2	0	20492*
CCOCC(O)CS(=O)Cc1ccccc1 (stereo unspecified)	-6	-4	-4	-8	24995*
COc1ccc(NS(=O)(=O)c2cc(-c3nnnn3C)ccc2OC)cc1	6	-3	-14	10	18825*
CCCC(=O)NC(=S)Nc1ccccc1F	-1	2	-1	-31	5343
CC1(C)C(=O)OC(c2ccccc2)C(C)(C)C1=O (stereo unspecified)	?	2	20	?	4632
O=C(NNC1CC(=O)N(c2ccccc2)C1=O)c1ccccc1Cl (stereo unspecified)	-2	5	14	?	4575
CCc1ccc2nc3c(c(C(=O)O)c2c1)CCC3	2	4	-2	3	22313*
c1ccc(-c2noc(CSc3nnnn3C3CCCCC3)n2)cc1	-1	-17	-2	-3	20752*
COc1ccc(CCNC(=O)c2cnn(-c3ccc(C)c(C)c3)c2NC(=O)c2ccco2)cc1OC	?	-2	-1	6	22833*
O=C(Nc1ccc(-c2cn3ccsc3n2)cc1)c1ccc(F)c(S(=O)(=O)N2CCOCC2)c1	-2	1	-6	-3	19935*
O=c1c2cc(N3CCOCC3)ccc2[nH]c(=S)n1Cc1cccc(Cl)c1	0	-11	-1	-1	23197*
Cc1nnc(-c2cnn(-c3ccccc3)c2N)n1Cc1ccncc1	?	7	0	-2	20279*
O=C(Cn1cc([N+](=O)[O-])cn1)Nc1ccn(Cc2c(F)c(F)cc(F)c2F)n1	?	5	-2	3	23297*
SMILES	BoNT-A LC inh2	BJeLR viability	Anthrax LF prot	BoNT-F LC inh	Autofluor counter
CC(C)=CC(=O)Nc1nc2ccc([N+](=O)[O-])cc2s1	-1	-4	-1	4	2115
Cc1cccc(C)c1-n1nnnc1SCc1nc(N)nc(N(C)C)n1	-1	.	-13	-4	2959
Cc1cc(C)cc(NS(=O)(=O)c2ccc3oc(=O)ccc3c2)c1	0	6	0	-1	23250*
O=c1[nH]c(C2CCCN(S(=O)(=O)c3ccccc3)C2)nc2c1nnn2Cc1ccccc1 (stereo unspecified)	2	5	-1	2	22466*
O=C(CSc1nnc2c(n1)[nH]c1ccccc12)Nc1ccc2c(c1)OCO2	?	22	-3	0	21923*
Cc1ccc(C)c(-c2cc(C(=O)Nc3sc(C)c(C)c3C(N)=O)c3ccccc3n2)c1	?	-9	0	0	23000*
COc1ccccc1/C=C1\SC(=S)N(CC(=O)NC2CCS(=O)(=O)C2)C1=O (stereo unspecified)	-1	3	-4	-5	5896
COc1cc(NC(=O)CSc2nnc3n2C(C)(C)Cc2ccccc2-3)cc(OC)c1	-1	5	0	-4	16774*
O=C(CN1CCN(Cc2ccccc2)CC1)c1ccc(Br)cc1	0	.	4	-5	21164*
CC1(C(=O)NS(=O)(=O)c2cccc(Cl)c2)CCN1C(=O)c1ccccc1CCc1ccccc1 (stereo unspecified)	-1	.	-7	0	4219
CSc1ccc(/C=C/C(=O)c2c(O)cc(C)oc2=O)cc1	-2	10	-2	45*	4310
O=C(Nc1cccc(OC(F)(F)F)c1)c1ccc(-c2cccnc2)c2ccoc12	0	.	0	7	3643
COC(=O)C1=C(O)CSC1=Nc1cccc(C(F)(F)F)c1	-2	5	0	-2	17678*
COc1ccccc1OCc1nnc(SCC(=O)c2cc(Cl)ccc2OC)o1	?	-7	1	3	21782*
Cc1ccc2nc(-c3ccc(Cl)cc3)c(Cc3ccccn3)n2c1	1	.	-1	2	4946
O=C(Nc1cccc(-c2nc3ccccc3s2)c1)c1cc(-n2cnnc2)ccc1Cl	0	-2	-2	0	4151
CC(=NNC(=S)N1CC2CCC(CC2)C1)c1ccccn1	29	.	52*	60*	2877
COc1ccc(N2CCN(CC(O)COC(c3ccc(F)cc3)c3ccc(F)cc3)CC2)cc1 (stereo unspecified)	-2	12	-1	-9	3627
CCC(C)(C)n1nnnc1C(c1ccccn1)N1CCN(c2cccc(OC)c2)CC1 (stereo unspecified)	0	-1	-2	7	3141
CCOC(=O)c1nn(-c2cccc(Cl)c2)c2nc(CC(C)C)c(C#N)c(=O)n12	0	-2	4	5	10003
COCCNc1nc(-c2cc(F)ccc2C)c2sc(-c3ccccc3)cc2n1	7	.	7	4	3659
O=C(COC(=O)CCc1ccc(S(=O)(=O)N2CCOCC2)cc1)Nc1ncc(C(F)(F)F)cc1Cl	-5	-3	0	-9	25667*

Assay outcomes as filed in PubChem.
